CHRM1 PAM: human CHRM1 positive allosteric modulation; activation, % at 3 µM; 0.088% of 360,000 active; CHO-K1 hM1, Fluo-8 calcium fluorescence, ACh EC20; 0% = ACh EC20, 100% = maximal ACh; in the data active = activation above about 19%, passing the limit was not always enough
Target sequence (P11229 whole entry, looked up): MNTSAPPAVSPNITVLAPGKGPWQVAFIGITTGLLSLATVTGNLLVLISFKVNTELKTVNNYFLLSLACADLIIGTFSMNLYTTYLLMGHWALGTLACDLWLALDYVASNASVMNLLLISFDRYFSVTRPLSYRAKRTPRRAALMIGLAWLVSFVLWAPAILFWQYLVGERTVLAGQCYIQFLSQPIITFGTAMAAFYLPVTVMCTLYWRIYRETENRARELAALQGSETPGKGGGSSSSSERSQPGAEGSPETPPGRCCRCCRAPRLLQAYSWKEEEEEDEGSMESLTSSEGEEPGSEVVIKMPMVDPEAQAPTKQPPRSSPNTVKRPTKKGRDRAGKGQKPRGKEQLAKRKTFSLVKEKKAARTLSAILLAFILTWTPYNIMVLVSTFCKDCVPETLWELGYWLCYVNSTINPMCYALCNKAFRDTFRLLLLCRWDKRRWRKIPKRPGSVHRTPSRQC
CHO-K1 Ca ag: nonselective activator or artifact in parental CHO-K1 cells. Fluo-8 calcium fluorescence; scaled to maximal ATP response, vehicle zero. activation, % at 3 µM. 0.48% of 360,000 active. AID 602248; in the data active = activation above about 15%;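 note: untransfected CHO-K1 host cells lacking M1 receptor as counterscreen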
M1 antag: antagonists of human M1 muscarinic receptor. 1.3% of 360,000 active. CHO-K1 hM1, Fluo-8 calcium fluorescence, ACh EC80 antagonist. AID 588852. P11229. inhibition, % at 3 µM;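 active = percent inhibition above its own plate's cutoff, namely the mean of that plate's compound wells plus 3 SD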;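 note: peak over basal fluorescence ratio during 140 s after agonist addition; 0% = ACh EC80 plus DMSO and 100% = DMSO alone without agonist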
M1 ag: human M1 muscarinic receptor agonism; P11229; activation, % at 3 µM; AID 588814; CHO-K1 hM1, Fluo-8 calcium fluorescence, agonist mode; 0% DMSO, 100% acetylcholine EC100; 0.33% of 360,000 active;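 active = activation above the run's mean compound activation plus 3 SD, cut at about 16% in these data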;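 note: peak over basal fluorescence ratio within a 140 s kinetic read after compound addition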
CHO-K1 Ca antag: counter-screen for M1 antagonists: effect in parental CHO-K1 cells | 0.6% of 360,000 active | inhibition, % at 3 µM | ATP-induced calcium, Fluo-8 fluorescence;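 active = inhibition above a per-plate cutoff, the plate's mean sample inhibition plus 3 SD, cut at about 24% in these data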;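 note: 0% = DMSO plus EC80 ATP and 100% = DMSO alone without ATP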
CHO-K1 Ca PAM: counter-screen for M1 PAMs: effect in parental CHO-K1 cells | activation, % at 3 µM | 0.02% of 360,000 active | ATP EC20, Fluo-8 calcium fluorescence; 0% at ATP EC20, 100% at ATP max;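 active = activation above the run cutoff, the mean activation of all test compounds plus 3 SD, cut at about 40% in these data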;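 note: peak over basal fluorescence ratio in a 140 s read after ATP addition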
Starred values were filed as active, the others as inactive. Sampled rows, rich in hits. Any-hit rate of the full collection: about 2.3%.

What do the screens show for `COC(=O)c1ccc(CO/N=C(\NC(C)=O)c2nonc2NC(C)=O)cc1`?
CHRM1 PAM: 2; CHO-K1 Ca ag: 1; M1 antag: -8; M1 ag: 17*; CHO-K1 Ca antag: -9; CHO-K1 Ca PAM: 17

What do the screens show for `CC(C)[N+](C)(C)CC(O)CN(c1ccccc1)c1ccccc1` (centres undefined)?
CHRM1 PAM: -28; CHO-K1 Ca ag: 0; M1 antag: 86*; M1 ag: -9; CHO-K1 Ca antag: -5; CHO-K1 Ca PAM: 7

Results for OCc1ccccc1-c1cnc2cccnn12 ?
CHRM1 PAM: 9; CHO-K1 Ca ag: 0; M1 antag: -16; M1 ag: 0; CHO-K1 Ca antag: -8; CHO-K1 Ca PAM: 14

Results for CCOc1ccc(-c2c(=O)n(OCc3ccc([N+](=O)[O-])cc3)c3ccccc3[n+]2[O-])c(OCC)c1 ?
CHRM1 PAM: 9; CHO-K1 Ca ag: 20*; M1 antag: -7; M1 ag: 7; CHO-K1 Ca antag: 5; CHO-K1 Ca PAM: 14

Results for CCOC(=S)SCC(=O)Nc1nc(-c2ccc(Br)cc2)cs1 ?
CHRM1 PAM: 4; CHO-K1 Ca ag: 2; M1 antag: 32*; M1 ag: -4; CHO-K1 Ca antag: -5; CHO-K1 Ca PAM: 11

Results for CC1(N=Cc2cc(Cl)ccc2O)COP(=O)(NC2CCCC2)OC1 (centres undefined) ?
CHRM1 PAM: 9; CHO-K1 Ca ag: 1; M1 antag: -15; M1 ag: -2; CHO-K1 Ca antag: -15; CHO-K1 Ca PAM: 14

How did COc1ccc(C(=O)C2CCN(C(=O)Nc3ccc(C)cc3)CC2)cc1 do in these assays?
CHRM1 PAM: 10; CHO-K1 Ca ag: 19*; M1 antag: -10; M1 ag: 10; CHO-K1 Ca antag: 4; CHO-K1 Ca PAM: -3

What do the screens show for `COc1ccc(-c2nc3ccccn3c2NCc2ccc3c(c2)OCO3)cc1`?
CHRM1 PAM: -9; CHO-K1 Ca ag: 3; M1 antag: 13; M1 ag: -1; CHO-K1 Ca antag: 4; CHO-K1 Ca PAM: 3

How did COC(=O)c1c(NC(=O)COC(=O)CC(NC(C)=O)c2ccccc2)sc(C)c1C (centres undefined) do in these assays?
CHRM1 PAM: 18; CHO-K1 Ca ag: 1; M1 antag: -15; M1 ag: -1; CHO-K1 Ca antag: 1; CHO-K1 Ca PAM: 7

Results for Cn1cccc1C(=O)NNC(=O)COc1ccccc1Cl ?
CHRM1 PAM: -7; CHO-K1 Ca ag: 0; M1 antag: 16; M1 ag: -3; CHO-K1 Ca antag: -3; CHO-K1 Ca PAM: -13

What do the screens show for `CN1CCN(c2ccc(NC(=S)NC(=O)c3cccc4c(Cl)cccc34)cc2)CC1`?
CHRM1 PAM: -30; CHO-K1 Ca ag: 0; M1 antag: 37*; M1 ag: -13; CHO-K1 Ca antag: 7; CHO-K1 Ca PAM: -18

How did Cc1ccc2nc(/C(C#N)=C\c3ccc(N4CCOCC4)o3)[nH]c2c1 do in these assays?
CHRM1 PAM: -12; CHO-K1 Ca ag: 8; M1 antag: 20; M1 ag: 31*; CHO-K1 Ca antag: 11; CHO-K1 Ca PAM: -10

Results for Cc1ccc(C(C)C)c(OCCCCN2CCNCC2)c1 ?
CHRM1 PAM: -3; CHO-K1 Ca ag: 2; M1 antag: -7; M1 ag: -8; CHO-K1 Ca antag: -15; CHO-K1 Ca PAM: 25

Results for CCC(C)(C)C(=O)Nc1ncc(S(=O)(=O)c2ccc([N+](=O)[O-])cc2)s1 ?
CHRM1 PAM: -6; CHO-K1 Ca ag: 4; M1 antag: -11; M1 ag: 16; CHO-K1 Ca antag: 2; CHO-K1 Ca PAM: 14

What do the screens show for `CC(=O)NCCC(=O)N(C)CC1CCN(CCc2cccc(C(F)(F)F)c2)CC1`?
CHRM1 PAM: 0; CHO-K1 Ca ag: 0; M1 antag: -3; M1 ag: -5; CHO-K1 Ca antag: -3; CHO-K1 Ca PAM: 7

What do the screens show for `CCC1(c2ccc(F)cc2)NC(=O)N(CC(=O)Nc2ccccc2Cl)C1=O` (centres undefined)?
CHRM1 PAM: 3; CHO-K1 Ca ag: 15*; M1 antag: -8; M1 ag: 36*; CHO-K1 Ca antag: -8; CHO-K1 Ca PAM: -7

How did COc1ccc(S(=O)(=O)c2nnn(-c3cccc(Cl)c3)c2N)cc1 do in these assays?
CHRM1 PAM: -4; CHO-K1 Ca ag: 2; M1 antag: 2; M1 ag: 11; CHO-K1 Ca antag: 25*; CHO-K1 Ca PAM: -16

Results for Cc1ccccc1C(=O)NNS(=O)(=O)c1ccc(F)cc1 ?
CHRM1 PAM: 14; CHO-K1 Ca ag: 0; M1 antag: -16; M1 ag: -1; CHO-K1 Ca antag: 24*; CHO-K1 Ca PAM: -5

Results for CN(C)CC/C=C1/c2ccccc2Sc2ccc(Cl)cc21 ?
CHRM1 PAM: -25; CHO-K1 Ca ag: 1; M1 antag: 99*; M1 ag: -4; CHO-K1 Ca antag: -3; CHO-K1 Ca PAM: 8

How did CCc1nc(SCC(=O)Nc2nnc(CC)s2)c2c(C)c(C)sc2n1 do in these assays?
CHRM1 PAM: 8; CHO-K1 Ca ag: 1; M1 antag: -23; M1 ag: 0; CHO-K1 Ca antag: 13; CHO-K1 Ca PAM: -11

What do the screens show for `COc1ccc(S(=O)(=O)N2CCCCCC2)cc1C(=O)N(C)Cc1ccc(OC)c(OC)c1OC`?
CHRM1 PAM: -4; CHO-K1 Ca ag: 4; M1 antag: 3; M1 ag: -2; CHO-K1 Ca antag: 8; CHO-K1 Ca PAM: -4

Results for COc1ccc(NC(=O)CSc2nc(N)c(NC(=O)c3ccccc3F)c(=O)[nH]2)cc1 ?
CHRM1 PAM: 14; CHO-K1 Ca ag: 0; M1 antag: -12; M1 ag: -1; CHO-K1 Ca antag: 5; CHO-K1 Ca PAM: -2

What do the screens show for `OCCN(CC#CC(O)(c1ccccc1)c1ccccc1)CCO`?
CHRM1 PAM: -5; CHO-K1 Ca ag: 0; M1 antag: -2; M1 ag: -7; CHO-K1 Ca antag: -5; CHO-K1 Ca PAM: -1

What do the screens show for `CC(C)c1ccc(CN2CCC(C)(Oc3ccc(Cl)cc3)C2)cc1` (centres undefined)?
CHRM1 PAM: 6; CHO-K1 Ca ag: 1; M1 antag: -9; M1 ag: -6; CHO-K1 Ca antag: -8; CHO-K1 Ca PAM: 18

Results for CCCCCCCCC[n+]1cccc2c3ccccc3ccc21 ?
CHRM1 PAM: -22; CHO-K1 Ca ag: 3; M1 antag: 95*; M1 ag: -1; CHO-K1 Ca antag: 20; CHO-K1 Ca PAM: 2

How did N#CCCN(C(=O)COc1ccc(Cl)cc1Cl)c1ccccc1 do in these assays?
CHRM1 PAM: -6; CHO-K1 Ca ag: 0; M1 antag: 14; M1 ag: 0; CHO-K1 Ca antag: 11; CHO-K1 Ca PAM: -3

How did OC(c1cc(-c2ccc(C(F)(F)F)cc2)nc(C(F)(F)F)c1)C1CCCCN1 (centres undefined) do in these assays?
CHRM1 PAM: 15; CHO-K1 Ca ag: 18*; M1 antag: 6; M1 ag: 16*; CHO-K1 Ca antag: 14; CHO-K1 Ca PAM: 15

Compound activity: PubChem BioAssay, The Scripps Research Institute Molecular Screening Center
